High-throughput results deposited in PubChem BioAssay by National Center for Advancing Translational Sciences (NCATS).
Sampled rows, rich in hits. Any-hit rate of the full collection: about 7.5%.
VP16 counter = Gal4-VP16 reporter inhibition counter-screen; Drosophila S2 Gal4-VP16 UAS-luciferase, luminescence, 20 h; AID 2546; Potency, µM (series often up to 53.6 µM), hits mostly inhibitors; hit rate 3.5% among 310,000;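 note: Gal4-VP16 expression switched on by copper sulfate through the metallothionein promoter; nearly all actives have a fitted effect of over 50% in size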
ELG1 repair inh = inhibitors of ELG1-dependent DNA repair in HEK293T cells. AID 504467. Potency, µM (top dose mostly 46.1 µM), hits mostly inhibitors. hit rate 2.3% among 330,000. HEK293T ELG1-luciferase reporter, luminescence, 16 h; DNA damage induced by 5-fluorouridine; note: nearly all actives have a fitted effect of over 55% in size
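In this reporter screen, reduction of luminescence relative to DMSO vehicle indicated activity. Compounds and 5-fluorouridine were added together to 2,000 cells per well, incubated for 16 hr at 37 °C, then developed with ONE-Glo.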
B2AR arrestin = agonists driving beta-arrestin recruitment to human beta2-adrenergic receptor | Potency, µM (top dose mostly 46.1 µM), actives largely listed as activators | P07550 | beta-arrestin recruitment to beta2AR, cell-based reporter | hit rate 0.02% among 330,000; note: nearly all actives have a fitted effect of over 65% in size
RORgamma inh = ROR gamma (mouse) transcription inhibition; P51450; Drosophila S2 Gal4-RORgamma UAS-luciferase reporter, 20 h; Potency, µM (doses to about 53.6 µM), usual class: inhibitors; hit rate 5.4% among 310,000; AID 2551; note: nearly all actives have a fitted effect of over 60% in size
Target sequence (P51450 whole entry, looked up, the tested form may be a part): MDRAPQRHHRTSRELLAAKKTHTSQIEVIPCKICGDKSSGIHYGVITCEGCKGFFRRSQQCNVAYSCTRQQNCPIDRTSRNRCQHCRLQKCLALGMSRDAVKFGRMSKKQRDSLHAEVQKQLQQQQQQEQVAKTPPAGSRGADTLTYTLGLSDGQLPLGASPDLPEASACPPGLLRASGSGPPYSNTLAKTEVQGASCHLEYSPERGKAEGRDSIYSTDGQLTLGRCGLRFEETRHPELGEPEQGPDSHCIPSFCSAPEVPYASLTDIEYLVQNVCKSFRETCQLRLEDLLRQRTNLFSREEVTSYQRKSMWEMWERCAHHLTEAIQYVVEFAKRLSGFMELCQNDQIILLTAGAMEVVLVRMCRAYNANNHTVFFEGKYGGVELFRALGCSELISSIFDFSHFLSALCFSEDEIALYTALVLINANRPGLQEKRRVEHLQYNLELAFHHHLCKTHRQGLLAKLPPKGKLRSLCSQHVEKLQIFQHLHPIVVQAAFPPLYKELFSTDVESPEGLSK
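Luminescence from a UAS-regulated Photinus luciferase reporter in stably transfected Drosophila Schneider cells is measured; decreased signal marks ROR gamma inhibition. Fusion expression is induced by 700 uM copper sulfate for 20 hr.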
TSHR antag = human thyrotropin receptor antagonism. P16473. TSHR-expressing cells, TSH-stimulated cAMP HTRF, 2 h; active compounds read low. activity change, negative = inhibition, % at 11.5 µM. hit rate 0.2% among 330,000. AID 504810;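 active = activity change below a set negative limit, meaning inhibition stronger than a set level, cut at about -70% in these data; inconclusive = activity change between two set negative limits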
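TSHR-expressing cells, 200/well, pre-treated with compound, then stimulated with EC80 TSH (4nM final) for 2 hours at 37 deg C. cAMP measured by competitive HTRF: anti-cAMP cryptate antibody in lysis buffer plus cAMP-d2, read after 30 minutes at room temperature.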
Of the large screens only hits and unclear results are named; the others gave an inactive call. Unless noted, calls come from the whole dose curve; as a rule, active = well fitted curve in the direction sought with a large enough effect; inconclusive = small, poorly fitted or top-dose-only effect, or another doubt; inactive = no such curve, though single readings can be large; an effect the other way counts as inactive or inconclusive.

O=c1c2cnn(-c3ccccc3)c2nc(-c2cccs2)n1-c1cccc(Cl)c1	ELG1 repair inh 14.6µM
CCN1C(=O)CC(N2CCN(c3ccc(C(=O)c4ccncc4)cc3)CC2)C1=O (stereo unspecified)	VP16 counter inconclusive, ELG1 repair inh 14.6µM
O=C(NC(=O)c1ccccc1O)c1ccc2c(c1)CCO2	VP16 counter inconclusive, ELG1 repair inh inconclusive, RORgamma inh 5.01µM
CC(C)[C@H](NC(=O)c1ccc([N+](=O)[O-])cc1Cl)C(=O)N1CCN(C/C=C/c2ccccc2)CC1	ELG1 repair inh 13µM (no result: VP16 counter, RORgamma inh)
CC(=O)c1c(C)oc2ccc(NS(=O)(=O)c3ccc(F)cc3C)cc12	VP16 counter 13µM, ELG1 repair inh 6.5µM, RORgamma inh inconclusive
CCc1ccc(/C=C\C(=O)N2CCc3ccccc3C2)cc1	VP16 counter inconclusive, ELG1 repair inh inconclusive, RORgamma inh 10µM
CC(C)(C)c1cc(CCC(=O)N2CCCC2)cc(C(C)(C)C)c1O	none
COc1ccc(C(=O)n2c(N)nc3ccccc32)cc1OC	VP16 counter inconclusive, ELG1 repair inh inconclusive, RORgamma inh inconclusive
COc1ccc(-n2cc(-c3ccc(Br)cc3)[nH]c2=S)cc1	RORgamma inh 1.8µM
O=C(Sc1cccc2cccnc12)c1ccc(F)cc1	VP16 counter 4.5µM, ELG1 repair inh inconclusive, RORgamma inh 1.1µM
COc1ccc(NC(=O)CC2C(=O)N(c3ccc(F)cc3)C(=S)N2NC(=O)c2ccc(Cl)cc2)cc1 (stereo unspecified)	VP16 counter 20µM, RORgamma inh 11µM
O=C1N[C@H](Cc2ccccc2)COC(=O)[C@H](Cc2ccc(F)cc2)C/C=C\C[C@@H]1CC(=O)N(CCO)Cc1ccccc1	ELG1 repair inh inconclusive (no result: VP16 counter, RORgamma inh)
CS(=O)(=O)N(CC(=O)NCCSCc1ccccc1)c1ccccc1Br	none
CCOC(=O)Cn1nnnc1C(C(C)C)N(Cc1cc2c(C)cc(C)cc2[nH]c1=O)C1CCCC1 (stereo unspecified)	ELG1 repair inh 18µM
CCC/C=C(\CCC)C(NC(=O)c1ccc(C(F)(F)F)cc1)c1ccc(C(F)(F)F)cc1 (stereo unspecified)	none (no result: ELG1 repair inh, B2AR arrestin, TSHR antag)
CCC(=O)c1ccc(OCC(=O)O)cc1	none
CC(C)c1ccc(O)c(NC(=O)c2ncn[nH]2)c1	none
O=C(C1CCN(c2ccc(N3CCOCC3)nn2)CC1)N1CCN(c2ccc(F)cc2)CC1	ELG1 repair inh 16µM
Cc1nn2c(NC(C)C)c3c(nc2c1-c1ccccc1)CCC3	RORgamma inh 3.55µM
COc1ccccc1N(C)S(=O)(=O)c1ccc(C(=O)Nc2ccc(N3CCOCC3)cc2)cc1	ELG1 repair inh 23µM
COC(=O)[C@@H]1CC[C@H](C)[C@@H](c2ccc(C)cc2)N1C(=O)c1ccc(/C=N/O[C@@H](C)CN2CCCCc3nc(C)c(C)cc32)cc1	VP16 counter 20µM, ELG1 repair inh inconclusive, RORgamma inh inconclusive
CCN(CC(=O)NCCCn1ccnc1)S(=O)(=O)c1ccc(C)cc1	none
COc1ccc(C(=O)/C=C/Nc2cccc(O)c2)cc1	VP16 counter 2µM, ELG1 repair inh inconclusive, RORgamma inh 10µM
COc1ccc(COC(=O)N/N=C2/C[C@@H](O)[C@@H](O)[C@@H]3[C@@H]4C(=O)N(Cc5ccc6c(c5)OCO6)C(=O)[C@H]4CC[C@H]23)cc1	none (no result: ELG1 repair inh, B2AR arrestin, TSHR antag)
CCOC(=O)C1(N(CC)CC)Sc2cc(C)ccc2NC1=O (stereo unspecified)	VP16 counter inconclusive
CC(C)(C)OC(=O)C[C@H]1C/C=C\C[C@H](CC(=O)N(CCO)Cc2ccccc2)C(=O)N[C@@H](c2ccccc2)COC1=O	ELG1 repair inh 8.2µM (no result: VP16 counter, RORgamma inh)
O=C(/C=C\c1ccco1)Oc1cccc2cccnc12	VP16 counter 4.5µM, ELG1 repair inh inconclusive, B2AR arrestin inconclusive, RORgamma inh 1.4µM
CC1CCN(c2ccc(-c3cccc(NC(=O)c4ccco4)c3)nn2)CC1	ELG1 repair inh inconclusive (no result: VP16 counter, RORgamma inh)
O=C1C=CC2=C3c4cc(O)c(O)cc4C[C@]3(O)COC2=C1	RORgamma inh inconclusive (no result: ELG1 repair inh, B2AR arrestin, TSHR antag)
COc1ccc(OC)c(NC(=O)CN(Cc2ccc(F)cc2)C2CCCCC2)c1	VP16 counter 18µM, RORgamma inh inconclusive
S=C1NC2(CCCCCC2)N=C1c1ccccc1	VP16 counter inconclusive, RORgamma inh 2µM
COCCn1c(-c2ccccc2)cnc1N	VP16 counter inconclusive, RORgamma inh 11.2µM
CC(=O)N[C@@H](CSC(=O)[C@]1([C@@H](O)C(C)C)NC(=O)[C@H](C)[C@@H]1O)C(=O)O	RORgamma inh inconclusive (no result: ELG1 repair inh, B2AR arrestin, TSHR antag)
CCCn1c(SCC(=O)C(C)(C)C)nc2ccccc21	VP16 counter inconclusive, RORgamma inh 11µM
COC(=O)C1=C(C)NC(=O)/C1=C\c1cc(C)n(-c2ccccc2F)c1C	ELG1 repair inh inconclusive
Cc1ccn2c(C(=O)N/N=C\c3cccs3)c(C)nc2c1	RORgamma inh inconclusive
O=C(O)[C@H]1O[C@@H](Oc2ccc3ccc(=O)oc3c2)[C@H](O)[C@@H](O)[C@@H]1O	none (no result: ELG1 repair inh, B2AR arrestin, TSHR antag)
Cc1ccc(CNC(=O)CO/N=C/c2ccc(C(C)(C)C)cc2)cc1	VP16 counter 7.9µM
C=CCn1c(N)c(C(=O)OCCC)c2nc3ccccc3nc21	ELG1 repair inh 16µM
Cc1nn(CC(=O)NNC(=O)c2cccc(Br)c2)c(C)c1[N+](=O)[O-]	none
O=C(C1CCC(CNS(=O)(=O)c2cccs2)CC1)N1CCN(c2ccc(F)cc2)CC1 (stereo unspecified)	ELG1 repair inh 9.2µM, RORgamma inh inconclusive
CCCN=Cc1c(CCC)[nH]n(-c2nc3ccccc3s2)c1=O	VP16 counter inconclusive, RORgamma inh 2.8µM
COc1ccc(S[C@@H](CCN2CC[C@H](NC(=O)OCc3ccccc3)CCC2=O)c2ccccc2)cc1	ELG1 repair inh 18µM (no result: VP16 counter, RORgamma inh)
CCCCn1c(C)cc2c(c1=O)C1O[C@](c3ccc(OC)cc3)(Cc3cc(OC)c(OC)cc31)O2	none (no result: ELG1 repair inh, TSHR antag)
O=C(NNC(=S)Nc1ccc(Br)cc1)c1ccc(N2CCOCC2)c([N+](=O)[O-])c1	VP16 counter 13µM, RORgamma inh 13µM
CCOc1ccccc1Nc1nnc(SCC(=O)Nc2cccc(S(=O)(=O)NC3=NCCCCC3)c2)s1	ELG1 repair inh 18µM
Cc1ccc(NC(=O)CSc2nnc(-c3ccco3)o2)c(C)c1	none
CC(C)(C)OC(=O)NC(Cc1ccccc1)C(=O)NC1COC2CC(n3cc(F)c(=O)[nH]c3=O)OC12 (stereo unspecified)	none (no result: ELG1 repair inh, B2AR arrestin, TSHR antag)
CC(=O)OC1CC[C@]2(C)C(CC(OC(C)=O)[C@]3(C)C2CC[C@@]2(C)C(c4ccoc4)OC(=O)C4O[C@]432)C1(C)C (stereo partly specified)	none (no result: ELG1 repair inh, B2AR arrestin, TSHR antag)
COC(=O)CSc1nnc(-c2ccco2)o1	ELG1 repair inh inconclusive
Cc1ccc(OCC(=O)N/N=C/c2cccc3cccnc23)cc1	VP16 counter inconclusive, RORgamma inh 16µM
COc1ccccc1CNc1ccnc(-c2ccccc2CN(C)C)n1	none (no result: ELG1 repair inh, B2AR arrestin, TSHR antag)
CS(=O)(=O)N(CC(=O)NC1CCCCC1)Cc1ccc(F)cc1	ELG1 repair inh inconclusive
CC(C)(C)c1ccc(C(=O)Nc2ccc(C=C(C#N)C#N)cc2)cc1	VP16 counter 5.6µM, ELG1 repair inh inconclusive, RORgamma inh 5µM
